# Laboratory results taken from PubChem BioAssay (NCATS).
# Results filed as inconclusive are left out. A call without a number means that no potency is given here. A number with no mark means an inactive call. Active and inactive are the calls of the source. Unless noted, calls follow the shape of the dose curve; as a rule, active = well fitted curve in the direction sought with a large enough effect; inconclusive = small, poorly fitted or top-dose-only effect, or another doubt; inactive = no such curve, though single readings can be large; an effect the other way counts as inactive or inconclusive.
# Legend:
# [1] = qHTS to identify inhibitors of the type 1 interferon - major histocompatibility complex class I in skeletal muscle: primary screen against the NCATS Mechanism Interrogation Plate v5.0 (MIPE) Libary (AID 1347411); also: nearly all actives have a fitted effect of over 65% in size
# Summary of the method: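 Seed engineered human myoblasts (HLA-B HiBit) in medium without dexamethasone containing 4 ng/ml IFN-beta; after 1 hr add compound titrations (top 46 uM final). Incubate 24 hrs at 37 C, lyse 10 min with HiBiT reagent, read luminescence.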
# [2] = target: Protein phosphatase 1D (Homo sapiens) (UniProt O15297); assay: RapidFire Mass Spectrometry qHTS Assay for Modulators of WT P53-Induced Phosphatase 1 (WIP1) (AID 1347424);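 also: amount of dephosphorylated VEPPL-S-QETFS peptide product formed by WIP1; series mostly up to about 63 µM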
# Protein phosphatase 1D (Homo sapiens), sequence (O15297 whole entry, looked up): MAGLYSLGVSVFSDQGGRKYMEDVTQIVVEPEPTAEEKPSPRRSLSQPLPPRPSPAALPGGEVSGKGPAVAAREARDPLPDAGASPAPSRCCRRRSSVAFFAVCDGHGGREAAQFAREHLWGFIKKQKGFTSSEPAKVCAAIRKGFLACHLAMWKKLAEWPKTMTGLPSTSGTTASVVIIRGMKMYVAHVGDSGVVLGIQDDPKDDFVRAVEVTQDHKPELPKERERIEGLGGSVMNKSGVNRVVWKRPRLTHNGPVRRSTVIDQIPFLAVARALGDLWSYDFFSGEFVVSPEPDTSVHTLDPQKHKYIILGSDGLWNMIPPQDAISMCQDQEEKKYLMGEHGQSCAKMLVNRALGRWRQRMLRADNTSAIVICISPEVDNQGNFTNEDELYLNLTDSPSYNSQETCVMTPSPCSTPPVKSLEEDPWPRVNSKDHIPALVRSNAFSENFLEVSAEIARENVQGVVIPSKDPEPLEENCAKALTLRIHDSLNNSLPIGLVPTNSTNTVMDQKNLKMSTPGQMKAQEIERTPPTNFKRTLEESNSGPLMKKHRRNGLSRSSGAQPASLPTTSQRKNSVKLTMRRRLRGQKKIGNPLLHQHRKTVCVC
# Summary of the method: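 RapidFire mass spectrometry measured dephosphorylated peptide after 5 min room-temperature reaction of 2 uM VEPPL-pS-QETFS with 10 nM WIP1 (50 mM Tris-HCl pH 7.5, 30 mM MgCl2, 0.1 mM EGTA, BSA), following 1 hr compound preincubation; 1 uM isotope-labelled product standard.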
# [3] = target: Protein phosphatase 1D (Homo sapiens) (UniProt O15297); assay: Rhodamine-PBP qHTS Assay for Modulators of WT P53-Induced Phosphatase 1 (WIP1) (AID 1347425)
# Summary of the method: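 5 nM WIP1 + 10 uM Rh-PBP, 50 mM Tris pH 7.5, 30 mM MgCl2, 1 mM TCEP, 0.1 mM EGTA, BSA; cpds pinned, 1 hr RT; + 10 uM phosphopeptide; fluorescence 1-min reads x 11 min; delta = f1 - f0.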
# [4] = target: Calcium and integrin-binding protein 1 (Homo sapiens) (UniProt Q99828); assay: Primary qHTS for Identification of Calcium Integrin Binding Protein 1 (CIB1) Competitor (AID 1508620);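 also: GST tagged CIB1 binding a fluorescein labelled alphaIIb integrin peptide tracer; top concentration of the series differs between compounds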
# Calcium and integrin-binding protein 1 (Homo sapiens), sequence (Q99828 whole entry, looked up): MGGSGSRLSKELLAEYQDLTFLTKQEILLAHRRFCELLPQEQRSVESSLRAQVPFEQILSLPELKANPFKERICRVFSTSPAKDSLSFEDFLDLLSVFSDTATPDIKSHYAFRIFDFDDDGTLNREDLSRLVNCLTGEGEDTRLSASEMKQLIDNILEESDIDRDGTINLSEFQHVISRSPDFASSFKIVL
# Summary of the method: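 CIB1-GST (1 uM final) and compound incubated 15 min at room temperature before adding FITC-alphaIIb peptide tracer (100 nM final). Competition for binding read by fluorescence polarization (ex 480, em 540) after another 15 min at room temperature.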
# [5] = Primary qHTS for small molecule stabilizers of the endoplasmic reticulum resident proteome: Secreted ER Calcium Modulated Protein (SERCaMP) assay (AID 1508630)
# Summary of the method: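 The SH-SY5Y reporter protocol was run at 3 concentrations up to 38.3 uM (primary) or 11 concentrations (follow-up): 16 h compound, 100 nM thapsigargin for 4 h, then extracellular luciferase luminescence.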
# [6] = A High-Content qHTS Against Drug Library for the Identification of Small Molecules that Inhibit DYT1 Early Onset Primary Dystonia-Associated Cell Pathology (AID 1645839; calls by dose curve; also: series mostly up to about 46 µM)
# Summary of the method: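 High-content imaging quantified EGFP-TorsinA mislocalization in HEK293-derived cells inducibly expressing DYT1 mutant torsinA, after 48 h exposure to compound given together with tetracycline induction. Cell count served as a toxicity channel alongside %pathology.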
# [7] = target: Cytochrome P450 2C9 (Homo sapiens) (UniProt P11712); assay: Cytochrome P450 family 2 subfamily C member 9 (CYP2C9) small molecule antagonists: luciferase biochemical (cell-free) qHTS assay (AID 1645842; active = well fitted curve in the direction sought with a large enough effect in the repeat runs; an effect the other way counts as inactive or inconclusive; also: series mostly up to about 57 µM; nearly all actives have a fitted effect of over 55% in size)
# Cytochrome P450 2C9 (Homo sapiens), sequence (P11712 whole entry, looked up): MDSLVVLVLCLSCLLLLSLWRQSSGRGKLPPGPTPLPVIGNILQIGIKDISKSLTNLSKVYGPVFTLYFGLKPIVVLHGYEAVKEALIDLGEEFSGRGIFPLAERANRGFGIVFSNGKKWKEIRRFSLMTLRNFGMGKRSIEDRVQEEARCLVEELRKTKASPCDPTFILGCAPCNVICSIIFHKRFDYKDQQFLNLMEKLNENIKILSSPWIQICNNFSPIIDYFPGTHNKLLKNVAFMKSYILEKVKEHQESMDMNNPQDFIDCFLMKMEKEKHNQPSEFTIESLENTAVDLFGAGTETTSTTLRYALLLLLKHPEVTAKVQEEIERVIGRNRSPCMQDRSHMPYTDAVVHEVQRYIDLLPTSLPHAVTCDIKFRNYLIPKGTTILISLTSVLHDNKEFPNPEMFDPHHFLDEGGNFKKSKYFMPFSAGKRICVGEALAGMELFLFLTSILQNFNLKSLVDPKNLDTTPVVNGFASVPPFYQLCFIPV
# Summary of the method: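 P450-Glo CYP2C9 system: proluciferin substrate with enzyme in mix containing 0.4% BSA, 10 min at room temperature, then NADPH regeneration solution added and incubated 1 h at 37C. Detection reagent stopped reaction; luminescence read after 20 min as RLU.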
# [8] = target: Cytochrome P450 2D6 (Homo sapiens) (UniProt P10635); assay: Cytochrome P450 family 2 subfamily D member 6 (CYP2D6) small molecule antagonists: luciferase biochemical (cell-free) qHTS assay (AID 1645840; active = well fitted curve in the direction sought with a large enough effect in the repeat runs; an effect the other way counts as inactive or inconclusive; also: nearly all actives have a fitted effect of over 55% in size; also: potency is read from the fitted curve at half-maximal effect)
# Cytochrome P450 2D6 (Homo sapiens), sequence (P10635 whole entry, looked up): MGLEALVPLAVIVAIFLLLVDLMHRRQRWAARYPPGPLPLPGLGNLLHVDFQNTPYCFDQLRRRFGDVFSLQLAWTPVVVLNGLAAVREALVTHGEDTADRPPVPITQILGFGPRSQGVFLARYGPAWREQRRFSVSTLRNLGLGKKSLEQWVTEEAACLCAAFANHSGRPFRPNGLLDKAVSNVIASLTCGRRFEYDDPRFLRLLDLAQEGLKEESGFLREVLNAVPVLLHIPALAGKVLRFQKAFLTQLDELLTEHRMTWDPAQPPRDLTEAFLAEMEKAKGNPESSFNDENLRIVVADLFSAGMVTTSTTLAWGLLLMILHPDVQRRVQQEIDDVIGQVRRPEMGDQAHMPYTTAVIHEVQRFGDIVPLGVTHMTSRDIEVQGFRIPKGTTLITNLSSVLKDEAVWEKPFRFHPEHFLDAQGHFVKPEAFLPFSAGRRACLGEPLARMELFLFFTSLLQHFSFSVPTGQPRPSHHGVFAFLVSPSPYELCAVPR
# Summary of the method: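 P450-Glo CYP2D6 system: proluciferin substrate converted by enzyme to luciferin, read by luminescence proportional to activity. Enzyme-substrate mix with compound 10 min at room temperature, then NADPH regeneration 1 h before detection reagent.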
# [9] = Primary qHTS for inhibitors of La Crosse Virus (LACV) - induced cell death in SH-SY5Y cells (AID 1508616); also: potency is read from the fitted curve at half-maximal effect
# Summary of the method: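 SH-SY5Y, 6000 cells/well; cpd via pin tool in DMSO; LACV 0.01 MOI; 6 d 37C 5% CO2; ATPLite, 5 min RT; luminescence normalized to ±virus DMSO controls.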
# [10] = Counterscreen qHTS for small molecule stabilizers of the endoplasmic reticulum resident proteome: GLuc-NoTag assay (AID 1508627); also: series mostly up to about 76 µM
# Summary of the method: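 Counterscreen line: SH-SY5Y-GLuc-NoTag cells, treated with compound 19 hr before a 4 hr, 100 nM thapsigargin calcium depletion. Secreted Gaussia luciferase in the medium was measured by luminescence after coelenterazine was added (0.07x final), with cells unlysed.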
# [11] = Confirmatory qHTS for small molecule stabilizers of the endoplasmic reticulum resident proteome: Secreted ER Calcium Modulated Protein (SERCaMP) assay (AID 1508628); also: series mostly up to about 76 µM; nearly all actives have a fitted effect of over 40% in size
# Summary of the method: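 Reporter secretion upon ER calcium depletion (100 nM thapsigargin, 4 h, 37C) is measured as medium luminescence with coelenterazine, after 16 h compound pretreatment of SH-SY5Y-GLuc-SERCaMP cells; primary at three concentrations up to 38.3 uM, follow-up at 11 (up to 76.6 uM).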
# [12] = Cell Viability qHTS for small molecule stabilizers of the endoplasmic reticulum resident proteome (AID 1508629); details: cell viability counter-screen, 100 nM thapsigargin for final 4 h;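 also: human SH-SY5Y neuroblastoma cells carrying the GLuc-SERCaMP reporter; compound exposure about 46 h in total before the viability read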
Compound,Potency [1],outcome [2],outcome [3],outcome [4],Potency [5],Potency [6],Potency [7],Potency [8],Potency [9],outcome [10],Potency [11],max response [12]
CN(CCOc1ccc(CC2SC(=O)NC2=O)cc1)c1ccccn1 (stereo not drawn),inactive,inactive,inactive,inactive,inactive,inactive,inactive,,,,,
O=C(O)c1cc(=O)[nH]c(=O)[nH]1,inactive,inactive,inactive,inactive,,inactive,inactive,inactive,,,,
Cc1noc(NS(=O)(=O)c2ccc(N)cc2)c1C,,inactive,inactive,inactive,inactive,inactive,inactive,inactive,inactive,,,
Cc1ccnc2c1NC(=O)c1cccnc1N2C1CC1,,inactive,inactive,inactive,inactive,inactive,inactive,inactive,inactive,,,
NC1(c2ccc(-c3nc4ccn5c(=O)[nH]nc5c4cc3-c3ccccc3)cc2)CCC1,,inactive,inactive,inactive,inactive,,inactive,,inactive,,,
CS(=O)(=O)c1ccc([C@@H](O)[C@@H](CO)NC(=O)C(Cl)Cl)cc1,,inactive,inactive,inactive,inactive,inactive,inactive,,inactive,,,
CN1CCN(c2c(F)cc3c(=O)c(C(=O)O)cn4c3c2OCN4C)CC1,,inactive,inactive,inactive,inactive,inactive,inactive,inactive,inactive,,,
Cc1c(-c2ccc(O)cc2)n(Cc2ccc(OCCN3CCCCCC3)cc2)c2ccc(O)cc12,,inactive,inactive,,,,,,,,,
COC(=O)Nc1nc2ccc(S(=O)c3ccccc3)cc2[nH]1 (stereo not drawn),,inactive,inactive,inactive,inactive,,inactive,12.3 µM (active),0.355 µM (active),,,
CCn1cc(C(=O)O)c(=O)c2cc(F)c(N3CCNCC3)nc21,,inactive,inactive,inactive,,inactive,inactive,inactive,inactive,inactive,inactive,28.2%
Cc1onc(-c2ccccc2Cl)c1C(=O)N[C@@H]1C(=O)N2[C@@H]1SC(C)(C)[C@@H]2C(=O)O,,inactive,inactive,inactive,,inactive,,,inactive,,,
C[C@]12C=CC(=O)C=C1CC[C@@H]1[C@@H]2C(=O)C[C@@]2(C)[C@H]1CC[C@]2(O)C(=O)CO,inactive,inactive,inactive,inactive,,inactive,,,,,,
O[C@@H](CNC[C@H](O)[C@H]1CCc2cc(F)ccc2O1)[C@@H]1CCc2cc(F)ccc2O1,,inactive,inactive,inactive,,,inactive,0.0389 µM (active),inactive,,,
Cc1cc(NS(=O)(=O)c2ccc(N)cc2)no1,,inactive,inactive,,,inactive,,,,,,
COC(=O)Nc1nc2ccc(Sc3ccccc3)cc2[nH]1,,,inactive,inactive,inactive,inactive,inactive,inactive,0.199 µM (active),,,
CC(C)(C)C(=O)OCOP(=O)(COCCn1cnc2c(N)ncnc21)OCOC(=O)C(C)(C)C,,inactive,inactive,inactive,inactive,inactive,inactive,inactive,,,,
COc1cc2c(Nc3ccc(Br)cc3F)ncnc2cc1OCC1CCN(C)CC1,,inactive,inactive,inactive,,inactive,inactive,inactive,,,,
COc1ccc2c(c1)c(CC(=O)OCC(=O)O)c(C)n2C(=O)c1ccc(Cl)cc1,,inactive,,inactive,,inactive,inactive,inactive,inactive,,,
Cc1cccc(Nc2ccncc2S(=O)(=O)NC(=O)NC(C)C)c1,,inactive,inactive,inactive,,inactive,,inactive,inactive,,,
Nc1ccc(S(=O)(=O)Nc2ccccn2)cc1,,inactive,inactive,,,inactive,inactive,inactive,inactive,,,
COc1cc(NS(=O)(=O)c2ccc(N)cc2)nc(OC)n1,,inactive,inactive,inactive,inactive,inactive,,inactive,,,,
